Screening results: PubChem, several laboratories
Most compounds without a hit are left out; they make up all but 2.4% or so of the library.
TMEM16A act: mouse TMEM16A channel activation, primary screen; Q8BHY3; HEK293 TMEM16A/YFP-H148Q/I152L, iodide quench fluorescence; hits give low values; B-score at 10 µM; 340,000 compounds, 0.3% hits; AID 623877;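 active means fluorescence-ratio B-score plate-corrected deviation score at least 3 library SD below zero, with starting fluorescence score within 5 deviations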;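 further: channel opened by trigger with iodide after compound preincubation; score built on the fluorescence ratio of max minus min over baseline; more negative score means more quench and so TMEM16A activation or potentiation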
HTR2A ag: mouse HTR2A agonism via beta-arrestin recruitment; P35363; CHO-K1 mHTR2A beta-arrestin complementation, luminescence; percent of 30 µM serotonin response; activation, % at 7.6 µM; 360,000 compounds, 0.66% hits;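 active means activation above a run cutoff, the mean activation of all tested compounds plus 3 SD, cut at about 14% in these data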
TMEM16A inh: inhibitors of mouse TMEM16A calcium-activated chloride channel | Q8BHY3 | 310,000 compounds, 1.2% hits | HEK293 TMEM16A/YFP iodide influx fluorescence, ionomycin | normalized B-score (activity score, 25-100; higher = stronger inhibition) at 10 µM;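 active means ratio plate-corrected score three or more library SD toward inhibition, starting fluorescence score within five deviations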;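 further: score derived from kinetic fluorescence span divided by baseline fluorescence per well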
TLR9-MyD88 block: inhibitors of human TLR9-MyD88 binding | Q9NR96+Q99836 | CHO BLA complementation TLR9-MyD88, CCF4 FRET ratio | 340,000 compounds, 0.21% hits | AID 504734 | inhibition, % at 4.98 µM;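 active means inhibition above the mean over all tested compounds plus 3 SD, cut at about 21% in these data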
NOD2-RIPK2 inh: blocks binding of human NOD2 to RIPK2; O43353; 360,000 compounds, 0.38% hits; AID 624267; inhibition, % at 4.98 µM; CHO BLA complementation NOD2-RIPK2, CCF4 ratio; in the data active means inhibition above about 21%
TLR4 MyD88 comp: blocks binding of human TLR4 to MyD88; HeLa CL3-4 TLR4/MyD88 BLA complementation, FRET ratio; inhibition, % at 8.4 µM; 200,000 compounds, 0.18% hits; AID 861; in the data active means inhibition above about 25%
Target sequence (O00206 whole entry, looked up): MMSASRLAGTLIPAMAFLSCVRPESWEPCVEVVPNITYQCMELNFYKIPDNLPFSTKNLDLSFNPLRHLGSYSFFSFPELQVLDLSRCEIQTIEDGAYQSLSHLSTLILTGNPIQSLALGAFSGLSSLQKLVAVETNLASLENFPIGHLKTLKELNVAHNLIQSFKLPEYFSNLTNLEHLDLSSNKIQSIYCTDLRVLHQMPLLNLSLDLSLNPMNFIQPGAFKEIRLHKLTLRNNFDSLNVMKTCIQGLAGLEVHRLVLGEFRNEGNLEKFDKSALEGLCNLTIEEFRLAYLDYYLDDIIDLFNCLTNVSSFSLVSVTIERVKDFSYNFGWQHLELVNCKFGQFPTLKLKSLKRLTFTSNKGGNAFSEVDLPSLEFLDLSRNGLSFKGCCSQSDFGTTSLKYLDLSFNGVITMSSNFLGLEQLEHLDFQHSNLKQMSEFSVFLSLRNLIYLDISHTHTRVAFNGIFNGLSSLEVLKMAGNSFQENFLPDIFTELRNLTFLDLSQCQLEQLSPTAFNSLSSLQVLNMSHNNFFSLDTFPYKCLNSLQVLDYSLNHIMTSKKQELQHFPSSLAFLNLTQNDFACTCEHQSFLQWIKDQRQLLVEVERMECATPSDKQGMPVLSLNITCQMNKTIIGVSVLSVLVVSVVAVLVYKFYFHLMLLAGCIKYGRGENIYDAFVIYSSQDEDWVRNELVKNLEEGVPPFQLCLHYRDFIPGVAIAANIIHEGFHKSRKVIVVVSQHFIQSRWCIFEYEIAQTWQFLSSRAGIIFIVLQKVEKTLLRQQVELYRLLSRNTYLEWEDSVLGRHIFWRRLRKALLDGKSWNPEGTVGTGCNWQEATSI
Target sequence (Q99836 whole entry, looked up): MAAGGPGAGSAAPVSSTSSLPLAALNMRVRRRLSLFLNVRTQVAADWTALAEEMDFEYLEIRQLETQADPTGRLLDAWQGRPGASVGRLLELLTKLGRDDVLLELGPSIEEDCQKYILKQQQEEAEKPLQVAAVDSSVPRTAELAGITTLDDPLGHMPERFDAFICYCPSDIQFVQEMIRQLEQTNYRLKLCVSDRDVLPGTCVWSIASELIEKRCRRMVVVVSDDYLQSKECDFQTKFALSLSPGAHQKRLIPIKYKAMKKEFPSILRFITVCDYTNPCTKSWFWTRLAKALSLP
TMEM16A reconf: TMEM16A (mouse) chloride channel inhibition, re-confirmation | shares compounds with TMEM16A inh | 2,300 compounds, 39% hits | inhibition, % at 10 µM | HEK293 TMEM16A/YFP-H148Q, iodide quench fluorescence; ionomycin added to raise cell calcium;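 active means mean duplicate percent inhibition, scaled so buffer wells are 0 and the reference blocker 100, over three buffer SD above buffer mean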
TMEM16A Ca cntr: counter-screen for TMEM16A inhibitors: effect on calcium mobilization; shares compounds with TMEM16A inh; TMEM16A/YFP HEK293, Fluo4 calcium mobilization; calcium response (% of ionomycin), % at 10 µM; 2,300 compounds, 2% hits;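 active means duplicate-averaged calcium signal over 20% of the ionomycin maximum, relative to buffer baseline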;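 further: each well's signal is peak minus trough fluorescence divided by its pre-addition baseline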
Parental YFP cnt: acts in parental YFP-HEK293 cells lacking TMEM16A, counter-screen; shares compounds with TMEM16A inh; iodide YFP quench, ionomycin; YFP ratio F(max-min)/F0 at 10 µM; 2,300 tested, under 10 active; AID 652233;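 active means yellow fluorescent protein signal ratio exceeding the buffer control mean by over 5 SD of those controls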;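 further: ratio is mean of duplicate wells from kinetic YFP trace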
ClC-1 rat inh: blocks the rat ClC-1 voltage-dependent chloride channel | shares compounds with TMEM16A inh | CHO ClC-1-YFP, iodide influx fluorescence quench; iodide control reads 0, buffer control 100 | ratio percent, % at 10 µM | 2,300 tested, under 10 active | AID 652236;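 active means duplicate-mean ratio percent above the mean of iodide-only control wells, which defines zero, plus 5 of their SD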;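 further: higher percent means stronger block of ClC-1 iodide influx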
Of the large screens only hits and unclear results are named; the others gave an inactive call (follow-up assays come after a bar, where shown).

COc1ccc(CNC(=O)COC(=O)C2CCC(C(C)(C)C)CC2)cc1 (configuration not stated)	none
CCCCNC(NCCCC)=C(S(=O)(=O)CC)S(=O)(=O)CC	TMEM16A inh 25 | TMEM16A reconf inactive | TMEM16A Ca cntr inactive | Parental YFP cnt inactive | ClC-1 rat inh inactive
CCCOC(=O)c1ccc(-c2c(C)noc2-c2ccc(OC)cc2O)o1	TMEM16A inh 100 | TMEM16A reconf inactive | TMEM16A Ca cntr inactive | Parental YFP cnt inactive | ClC-1 rat inh inactive
Cc1cc(Nc2ccccc2Cl)c2ccccc2n1	none (no result: TLR4 MyD88 comp)
CCC1(C)Cc2ccccc2-c2nc3n(c(=O)c21)CC(C(=O)O)S3 (configuration not stated)	none
CCN(CC)CCNC1=NCCn2c1cc1cc(OC)ccc12	TMEM16A inh 25 | TMEM16A reconf inactive | TMEM16A Ca cntr inactive | Parental YFP cnt inactive | ClC-1 rat inh inactive
CCN(CC)S(=O)(=O)c1ccc(NC(=O)Nc2cccc(C(F)(F)F)c2)cc1	TMEM16A inh 100 | TMEM16A reconf 44% | TMEM16A Ca cntr inactive | Parental YFP cnt inactive | ClC-1 rat inh inactive
COc1ccc(CCNC(=O)C(=O)NCC2CCCO2)cc1OC (configuration not stated)	none
Cc1ccc(NC(=O)CSc2ncnc3ccccc23)cc1S(=O)(=O)N1CCCCCC1	TMEM16A inh 25 | TMEM16A reconf 27% | TMEM16A Ca cntr inactive | Parental YFP cnt inactive | ClC-1 rat inh inactive
COc1ccccc1C1CCN(c2ccc(CO)cc2[N+](=O)[O-])CC1	TMEM16A inh 25 (no result: TLR4 MyD88 comp) | TMEM16A reconf inactive | TMEM16A Ca cntr inactive | Parental YFP cnt inactive | ClC-1 rat inh inactive
CC1CN(S(=O)(=O)c2ccc(C(=O)Nc3nnc(-c4ccc5c(c4)CCCC5)o3)cc2)CC(C)O1 (configuration not stated)	TMEM16A inh 100 | TMEM16A reconf 32.0% | TMEM16A Ca cntr inactive | Parental YFP cnt inactive | ClC-1 rat inh inactive
COC(=O)Cc1c(C)nc(SCc2ccccc2)[nH]c1=O	none (no result: TLR4 MyD88 comp)
COC(C[C@H]1O[C@@H]1[C@@H](O)COCc1ccccc1)OC	none (no result: TMEM16A inh, TLR4 MyD88 comp)
Cc1[nH]nc(-c2ccc(O)cc2O)c1Oc1ccccc1	TMEM16A inh 100 | TMEM16A reconf 24% | TMEM16A Ca cntr inactive | Parental YFP cnt inactive | ClC-1 rat inh inactive
COC(=O)c1sc(NC(=O)C2CCCO2)c(C(=O)OC)c1C (configuration not stated)	TMEM16A inh 25 | TMEM16A reconf inactive | TMEM16A Ca cntr inactive | Parental YFP cnt inactive | ClC-1 rat inh inactive
FC(F)(F)c1ccc(N2CCN(c3cc(-c4ccccc4)nc4ncnn34)CC2)nc1	TMEM16A inh 100 | TMEM16A reconf 36% | TMEM16A Ca cntr inactive | Parental YFP cnt inactive | ClC-1 rat inh inactive
Nc1ccn([C@@H]2O[C@H](CNC(=O)[C@@H](Cc3cn(COCc4ccccc4)cn3)NC=O)[C@@H](O)[C@H]2O)c(=O)n1	none (no result: TMEM16A act, TMEM16A inh, TLR4 MyD88 comp)
Cc1nn(-c2ccc(NC(=O)c3ccncc3)cc2)c(C)c1Cl	TMEM16A inh 25 (no result: TLR4 MyD88 comp) | TMEM16A reconf 18% | TMEM16A Ca cntr inactive | Parental YFP cnt inactive | ClC-1 rat inh inactive
COC(=O)C1CCN(c2cc(=O)n(-c3ccccc3Cl)c(=O)[nH]2)CC1	TMEM16A inh 100 | TMEM16A reconf inactive | TMEM16A Ca cntr inactive | Parental YFP cnt inactive | ClC-1 rat inh inactive
CC[C@]12c3[nH]c4ccccc4c3CCN1C(=O)C(CC(=O)NCCc1ccccn1)C[C@@H]2C(=O)N1CCN(C(=O)C2CC2)CC1 (some centres not stated)	none (no result: TMEM16A act, TMEM16A inh, TLR4 MyD88 comp)
O=C(NC(Cc1ccccc1)C(=O)NC(Cc1ccccc1)C(=O)O)c1ccccc1 (configuration not stated)	none
Cc1cccc(N(CC(=O)NCc2ccco2)S(=O)(=O)c2ccccc2)c1	none (no result: TMEM16A act, TMEM16A inh, TLR4 MyD88 comp)
CCc1ccc(-c2nc(CSCC(=O)N3CCN(c4ncccn4)CC3)c(C)o2)cc1	TMEM16A inh 25 | TMEM16A reconf inactive | TMEM16A Ca cntr inactive | Parental YFP cnt inactive | ClC-1 rat inh inactive
COc1ccc(S(=O)(=O)Nc2ccccc2C(F)(F)F)cc1	TMEM16A inh 100 | TMEM16A reconf inactive | TMEM16A Ca cntr inactive | Parental YFP cnt inactive | ClC-1 rat inh inactive
CCc1ccc(NC(=O)CSc2n[nH]c(=O)n2C2CC2)cc1	none (no result: TMEM16A inh, TLR4 MyD88 comp)
CCN(CC)S(=O)(=O)c1cc(NC(=O)COC(=O)CCC(=O)c2ccc(F)cc2)ccc1C	none
CCc1c(C)c(C#N)c2nc3ccccc3n2c1N1CCN(c2cc(C)ccn2)CC1	none (no result: TMEM16A act, HTR2A ag, TLR9-MyD88 block, NOD2-RIPK2 inh)
CCn1cc(C(=O)OCC(=O)OC2CC(C)CCC2C(C)C)c(=O)c2ccc(C)nc21 (configuration not stated)	TMEM16A inh 25 | TMEM16A reconf inactive | TMEM16A Ca cntr inactive | Parental YFP cnt inactive | ClC-1 rat inh inactive
Cc1ccc(C(=O)Nc2ccc(OCc3ccccc3)cc2)cc1[N+](=O)[O-]	TMEM16A inh 25 | TMEM16A reconf inactive | TMEM16A Ca cntr inactive | Parental YFP cnt inactive | ClC-1 rat inh inactive
CCN(CC)S(=O)(=O)c1ccc(NC(=O)C(OC)c2ccccc2)cc1 (configuration not stated)	TMEM16A inh 25 | TMEM16A reconf inactive | TMEM16A Ca cntr inactive | Parental YFP cnt inactive | ClC-1 rat inh inactive
Cc1cccc2c(=O)cc(C)n(Cc3ccccc3)c12	none
CC[C@@H](C)CN1C(=O)N[C@@H](CCc2ccccc2)C(C(C)=O)=C1C	none (no result: TLR4 MyD88 comp)
Cc1ccccc1NC(=O)C(=O)N/N=C/c1cccc(Br)c1	none
CCOC(=O)C(=O)Nc1ccc(S(=O)(=O)Nc2ncccn2)cc1	TMEM16A inh 25 | TMEM16A reconf inactive | TMEM16A Ca cntr inactive | Parental YFP cnt inactive | ClC-1 rat inh inactive
CCN(c1ccc(C)c(C)c1)S(=O)(=O)c1ccc2c(c1)CCN2C(=O)CCC(=O)O	none
Cc1nnc(SCC(=O)N/N=C/c2cc(Cl)c(O)c(Cl)c2)s1	none
O=C(Nc1cccnc1)Nc1ccccc1Cl	TMEM16A inh 100 | TMEM16A reconf inactive | TMEM16A Ca cntr inactive | Parental YFP cnt inactive | ClC-1 rat inh inactive
Cn1nc(C(=O)NCC2COc3ccccc3O2)c2ccccc2c1=O (configuration not stated)	none (no result: TMEM16A inh, TLR4 MyD88 comp)
